Laboratory results: PubChem BioAssay
Active and inactive are the calls of the source.

Legend:
Albumin (Bos taurus) = Albumin (Bos taurus) (UniProt P02769); experiment: compounds binding labelled BSA control protein – biochemical, small-molecule microarray, Alexa647 label, 635/667 nm fluorescence, artefact control for SMM control protein annotation, profiling panel (AID 1118); details: BSA-A647 binding, fluorescence 635 nm, higher = more signal;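 further: score merges 667 nm emission intensity and signal-to-noise per printed compound spot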
Sequence of Albumin (Bos taurus) (P02769 whole entry, looked up): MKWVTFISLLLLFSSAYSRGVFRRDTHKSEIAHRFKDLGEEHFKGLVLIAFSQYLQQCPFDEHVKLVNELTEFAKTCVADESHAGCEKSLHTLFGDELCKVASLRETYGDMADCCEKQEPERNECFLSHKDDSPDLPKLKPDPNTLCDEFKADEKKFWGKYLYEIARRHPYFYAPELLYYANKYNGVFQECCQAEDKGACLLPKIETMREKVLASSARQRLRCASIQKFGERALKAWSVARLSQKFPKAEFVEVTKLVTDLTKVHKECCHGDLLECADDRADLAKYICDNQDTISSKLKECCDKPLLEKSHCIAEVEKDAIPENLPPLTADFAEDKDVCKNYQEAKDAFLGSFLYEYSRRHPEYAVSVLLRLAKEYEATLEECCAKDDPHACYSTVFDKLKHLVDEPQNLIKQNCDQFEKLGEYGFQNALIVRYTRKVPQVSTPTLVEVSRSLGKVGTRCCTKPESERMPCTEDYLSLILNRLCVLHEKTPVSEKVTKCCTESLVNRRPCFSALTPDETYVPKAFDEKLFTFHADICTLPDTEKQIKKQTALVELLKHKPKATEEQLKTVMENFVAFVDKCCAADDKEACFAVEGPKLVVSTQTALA

[1] = probe aXIP binding to arrayed compounds – biochemical, NeuroSMM set, 635/667 nm fluorescence, primary screen (AID 1119); details: small-molecule microarray, higher = more signal, called active from +8 up or from −8 down;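 further: probe is the protein aXip251-270 applied at 1 µg/mL to compound-printed slides; binding of probe to printed compounds measured as 667 nm fluorescence plus signal to noise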
[2] = probe aNOTCH3 binding on compound microarray – biochemical, small-molecule microarray, 635/667 nm fluorescence, primary screen (AID 1120); details: higher = more signal;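 further: probe is a biotin-tagged antibody raised against NOTCH3 rather than NOTCH3 protein; score merges spot fluorescence near 667 nm with spot signal to noise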
[3] = probe aNOTCH2 binding on compound microarray – biochemical, small-molecule microarray, 635/667 nm fluorescence, primary screen (AID 1121); details: higher = more signal;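 further: score merges feature fluorescence read at 667 nm with its signal to noise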
[4] = molecular target: Carbonic anhydrase 2 (Homo sapiens) (UniProt P00918); experiment: compounds binding carbonic anhydrase 2 – biochemical, small-molecule microarray, Alexa647-labelled CAII, profiling panel (AID 1122); details: CAII-A647 binding fluorescence, higher = more signal
[5] = COS7 lysate on small-molecule microarray, probe aHis, 635 nm (AID 1123); details: COS7 cell lysate, fluorescence, higher = more signal;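 further: z-score combines 667nm fluorescence intensity with signal-to-noise per printed compound spot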
[6] = probe aLAP1 signal on lysate-treated microarray – cell lysate, small-molecule microarray, COS7 lysate, primary screen (AID 1124); details: probe aLAP1, fluorescence, higher = more signal;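 further: lysate comes from COS7 cells expressing LAP1 and is applied at 0.3 µg/mL; score merges spot fluorescence near 667 nm with signal-to-noise over triplicate slides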
Sam68 (KHDRBS1) = experiment: compounds binding KHDRBS1 protein – biochemical, small-molecule microarray, 635 nm fluorescence, primary screen (AID 1125); details: higher = more signal;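 further: score merges 667 nm channel intensity with signal to noise over triplicate slides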
[7] = test system: Chordin-like protein 2 (CHRDL2); experiment: compounds binding chordin-like 2 – biochemical, small-molecule microarray, 635 nm fluorescence, primary screen (AID 1126); details: fluorescence 635 nm, higher = more signal;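 further: printed compound slides probed with Chrdl2 protein at 4 µg/mL for 1 h at 4 C; score merges 667 nm emission intensity with signal to noise over three replicate slides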
[8] = molecular target: Concanavalin-A (Canavalia ensiformis) (UniProt P02866); experiment: compounds binding concanavalin A lectin – biochemical, small-molecule microarray, Alexa647 label, 635 nm, artefact control for SMM control protein annotation, primary screen (AID 1127); details: ConA-A647 binding fluorescence, higher = more signal;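 further: z combines 667 nm emission intensity with signal-to-noise across three replicate slides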
Sequence of Concanavalin-A (Canavalia ensiformis) (P02866 whole entry, looked up): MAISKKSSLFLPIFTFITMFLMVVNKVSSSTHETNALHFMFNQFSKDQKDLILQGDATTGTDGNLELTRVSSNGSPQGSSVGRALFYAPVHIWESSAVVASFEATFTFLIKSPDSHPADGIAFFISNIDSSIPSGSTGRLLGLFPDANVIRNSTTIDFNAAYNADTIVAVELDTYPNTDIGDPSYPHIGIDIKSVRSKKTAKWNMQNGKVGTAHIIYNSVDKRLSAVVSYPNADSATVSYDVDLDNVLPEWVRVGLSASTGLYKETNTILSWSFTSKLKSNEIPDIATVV

Row | Structure (SMILES) | composite z-score (Albumin (Bos taurus)) | composite Z-score [1] | composite z-score [2] | composite z-score [3] | composite z-score [4] | composite z-score [5] | composite z-score [6] | composite z-score (Sam68 (KHDRBS1)) | composite z-score [7] | composite z-score [8]
1 | COc1ccc([Si](C)(C)[C@H]2[C@H](CCO)O[C@@]3(C(=O)N(Cc4ccc(N5CCOC5=O)cc4)c4ccccc43)[C@@H]2C)cc1 | 0.243 | -0.392 (inactive) | -0.0697 | -0.1 | 0.417 | 1.5 | 0.171 | 0.968 | -0.07 | 1.11
2 | C=CCC(OC(C)=O)[C@@H]1[C@@H](N(Cc2cccc3ccccc23)C(=O)c2ccc(-c3ccccc3)cc2)c2cc(OCCCO)ccc2N1C(=O)c1ccc2ccccc2n1 (stereo not given in full) | 0.192 | -0.0401 (inactive) | 0.119 | -0.0639 | 0.0528 | 0.181 | 0.649 | 0.464 | 0.41 | -0.288
3 | CCCC[C@@H](O)C1=C(COC)Cn2c(=O)n(-c3ccccc3)c(=O)n2[C@H]1CO | -0.0338 | 0.0894 (inactive) | -0.0967 | -0.166 | -0.469 | -0.162 | 0.0924 | -0.532 | -0.0073 | -0.698
4 | C[C@@H](OCc1ccccc1)C1NC(=O)[C@@]23C(=O)N[C@@H](Cc4ccccc4)C2[C@H](C)[C@@]2(C)O[C@H]2C3/C=C/C/C=C\CNC(=O)[C@H](Cc2ccccc2)NC1=O (stereo not given in full) | 0.126 | 0.069 (inactive) | -0.0026 | -0.153 | 0.618 | 0.332 | -0.149 | -0.24 | 0.665 | -0.052
5 | C#CCN([C@H](/C=C/C1CC1)[C@@H](O)Cc1ccccc1)[C@@H](Cc1ccccc1)C(=O)OC | -0.578 | -0.232 (inactive) | 0.15 | -0.164 | -0.179 | -0.485 | -0.454 | 0.0511 | 0.686 | -0.249
6 | CCOC(=O)C1=C(C(=O)OCC)N(S(=O)(=O)CC[Si](C)(C)C)[C@H](c2ccccc2)CC1 | 0.565 | -0.463 (inactive) | 0.112 | -0.075 | 0.443 | 0.727 | -0.102 | 1.3 | -0.0267 | 1.14
7 | C/C=C/CN(C(=O)C#Cc1ccccc1)[C@H](CO[Si](C)(C)C(C)(C)C)c1ccccc1 | -0.907 | -0.357 (inactive) | -0.384 | -0.22 | 0.599 | 0.043 | -0.155 | 0.248 | -0.553 | -1.17
8 | COCCOC(=O)N1C(=O)[C@@]2(c3cc(C#CCC(C(=O)OC)C(=O)OC)ccc31)[C@H](C(N)=O)[C@H]1C(=O)O[C@H](c3ccccc3)[C@H](c3ccccc3)N1[C@@H]2c1ccc(OCCO)cc1 | 0.483 | -0.0102 (inactive) | 0.0271 | -0.0984 | 0.565 | 1.87 | 0.307 | 1.29 | 0.519 | 1.07
9 | COCCOC(=O)N1C(=O)[C@@]2(c3cc(C#CC4(O)CCCCCC4)ccc31)[C@H](c1ccc(OCCO)cc1)N1[C@H](c3ccccc3)[C@H](c3ccccc3)OC(=O)[C@H]1[C@@H]2C(N)=O | 0.119 | 0.189 (inactive) | 0.0876 | -0.0907 | 0.3 | 0.615 | 0.519 | 1.3 | 0.986 | 1.17
10 | O=C(NCC(F)(F)F)[C@@H]1c2ccccc2C(=O)N(CC23CC4CC(CC(C4)C2)C3)[C@H]1c1ccc(CO)cc1 | 0.15 | 0.251 (inactive) | 0.0981 | -0.147 | 0.25 | 0.699 | 0.622 | 1.27 | 0.162 | 0.734
11 | COC(=O)[C@H](Cc1ccc(O)cc1)N1CC2=CCCC=C[C@@H]2[C@H]1[C@H](O)Cc1ccccc1 | 0.293 | -0.223 (inactive) | -0.0319 | -0.0772 | 0.669 | 0.16 | -0.0126 | -0.163 | 0.706 | 0.295
12 | Cc1ccc(S[C@]2(C(=O)NCCCN(C)C)CC(=O)N(Cc3ccccc3Cl)[C@@H]2c2ccc(CO)cc2I)cc1 | -0.153 | 0.153 (inactive) | -0.136 | -0.142 | 0.815 | 0.429 | 0.0345 | -0.406 | -0.697 | -0.708
13 | COc1ccc([Si](C)(C)[C@H]2[C@H](CC(=O)N3Cc4ccccc4C[C@H]3CO)O[C@@]3(C(=O)N(Cc4cccc(N5C(=O)c6cccc7cccc5c67)c4)c4ccccc43)[C@@H]2C)cc1 | -0.0311 | 0.285 (inactive) | -0.332 | -0.114 | 0.295 | 1.32 | 0.271 | 1.15 | 1.33 | 0.872
14 | COCCOC(=O)N1C(=O)[C@@]2(c3cc(C#CCC(C(=O)OC)C(=O)OC)ccc31)[C@H](C(=O)N1CCCCCCC1)[C@H]1C(=O)O[C@H](c3ccccc3)[C@H](c3ccccc3)N1[C@@H]2c1ccccc1OCCO | 0.847 | 0.269 (inactive) | 1.91 | 0.689 | 0.761 | 3.14 | 1.16 | 1.29 | 1.44 | 1.06
15 | CCCCCCCCCCC(O)C1C=CC2C(=O)N(C)C(=O)C2N1N1CCCCC1 (stereo not given) | -0.377 | -0.0231 (inactive) | -0.256 | -0.135 | -0.284 | 0.879 | 0.582 | -0.555 | -2.31 | -1.13
16 | CCCCC(=C=CC[C@@H](O)c1cccc(OCCO)c1)C[C@@H](O)COCc1ccccc1 | 0.59 | 0.196 (inactive) | -0.158 | -0.104 | 0.441 | 0.696 | 0.117 | -0.121 | -0.598 | -0.302
17 | COc1ccc(C#Cc2ccc3c(c2)[C@]2(C(=O)N3)[C@H](C(=O)Nc3nc4ccccc4s3)[C@H]3C(=O)O[C@H](c4ccccc4)[C@H](c4ccccc4)N3[C@@H]2c2ccc(OCCO)cc2)cc1 | 0.789 | 0.403 (inactive) | 0.109 | -0.0486 | 0.622 | 2.46 | 0.816 | 1.31 | 0.254 | 1.17
18 | Cc1ccc(S[C@]2(C(=O)NCC(F)(F)F)CC(=O)N(C3CCCCC3)[C@@H]2c2ccc(CO)cc2)cc1 | 0.344 | 0.399 (inactive) | -0.161 | -0.11 | 0.702 | 2 | 0.298 | 0.626 | -0.339 | -0.123
19 | COc1ccc(CCNC(=O)[C@@]2(Sc3ccc(C)cc3)CC(=O)N(Cc3cc(C(F)(F)F)cc(C(F)(F)F)c3)[C@@H]2c2ccc(CO)cc2)cc1 | -0.391 | -0.669 (inactive) | -0.352 | 0.118 | 0.711 | 1.16 | 0.538 | -1.13 | -2.73 | -3.06
20 | O=C1OCCC/C=C\[C@H]2OC34C=CCN(Cc5ccccc5)C(=O)[C@H]3N(CCCCCO)C(=O)[C@@H]4C12 (stereo not given in full) | 0.499 | -0.615 (inactive) | -0.366 | -0.112 | 0.861 | 3.41 | 1.65 | -0.904 | -0.906 | -1.64
21 | COC(=O)[C@@]1(Cc2ccc(F)cc2)[C@H]2c3cc(C(=O)N(C)C)n(CCO)c3C[C@H]2CN1C(=O)c1ccccc1 | 1.13 | -0.551 (inactive) | -0.0448 | 0.0746 | 0.861 | 1.97 | 1.21 | -0.206 | -0.437 | -0.0249
22 | CO[C@H]1O[C@H](CO)[C@@H](OC(=O)Nc2ccc(C(F)(F)F)cc2)[C@H](OC(=O)Nc2ccccc2-c2ccccc2)[C@H]1OC(=O)Nc1ccccc1-c1ccccc1 | -0.792 | 0.259 (inactive) | 0.144 | -0.0406 | 0.693 | 2.22 | -0.244 | 1.3 | -0.0407 | 1.2
23 | CN(C)CCCC[C@@H]1NC(=O)[C@@H]2C[C@H](C(=O)NCc3ccc(F)cc3)[C@H](c3ccc(O)cc3)N2C1=O | -0.16 | 0.0275 (inactive) | 0.0562 | -0.0974 | 0.609 | 0.901 | 0.339 | 0.17 | 0.0978 | 0.911
24 | NCCCC[C@@H]1NC(=O)[C@H]2C[C@@H](C(=O)NCc3ccc(F)cc3)[C@@H](c3cccc(OCCO)c3)N2C1=O | -0.364 | 0.125 (inactive) | 0.156 | -0.0995 | 0.549 | 1.46 | 0.251 | 1.3 | 1.47 | 0.701
25 | COc1ccc([Si](C)(C)[C@@H]2[C@@H](CCO)O[C@]3(C(=O)N(Cc4ccccc4)c4ccc(N5C(=O)c6ccccc6Oc6ccccc65)cc43)[C@H]2C)cc1 | 0.208 | 0.304 (inactive) | -0.192 | -0.155 | -0.0035 | 0.981 | -0.0345 | -0.809 | -1.36 | 0.718
26 | COC(=O)[C@@]1(CCC(=O)OC(C)(C)C)N=C(c2ccc(OCCCO)cc2)O[C@H]1c1ccccc1CN=[N+]=[N-] | -0.0515 | 0.69 (inactive) | -0.0984 | -0.0786 | 0.743 | 1.41 | 0.348 | -0.126 | -0.141 | 0.855
27 | C[C@]1(C(=O)NCC(F)(F)F)c2ccccc2C(=O)N(Cc2ccc(OC(F)(F)F)cc2)[C@H]1c1ccc(CO)cc1 | 0.499 | -0.568 (inactive) | -0.179 | -0.171 | 0.481 | 0.751 | 0.0891 | 0.185 | -0.0339 | 0.422
28 | C=CCOC(=O)[C@H]1[C@@H]2C(=O)O[C@@H](c3ccccc3)[C@@H](c3ccccc3)N2[C@@H](c2ccc(OCCOC(=O)[C@@H]3C[C@@H]4C(=O)N[C@@H](CC(C)C)C(=O)N4[C@@H]3c3ccc(O)cc3)cc2)[C@]12C(=O)Nc1ccc(I)cc12 | 0.822 | 1.65 (inactive) | 0.0469 | -0.0486 | 0.668 | 2.52 | 0.0414 | 1.3 | 1.33 | 1.13
